This is an account of results in PubChem BioAssay (NCATS).

Each structure is given as a SMILES string. Records with an inconclusive call do not appear. A number with no mark means an inactive call. The source made the active and inactive calls. Calls come from the whole dose curve; as a rule, active = well fitted inhibition curve with a large enough effect; inconclusive = small, poorly fitted or top-dose-only effect; inactive = no such curve, though single readings can be large or run the other way.
% is set by controls: 0 for no effect and ±100 for the full control effect.

In the test the target is Endonuclease 4 (Escherichia coli (strain K12)) (UniProt P0A6C1). In words: Counterscreen for APE1 Inhibitors: qHTS Validation Assay for Inhibitors of Endonuclease IV (AID 1708). As to conditions: E. coli endonuclease IV, DNA cleavage fluorescence; series mostly up to 57.1 µM; activity change, negative = inhibition: at the top concentration. From the text: Assay Provider: David M. Wilson, III, National Institute on Aging, NIH
Screening Center PI: Austin, C.P.
Screening Center: NIH Chemical Genomics Center [NCGC]
Escherichia coli endonuclease IV (Endo IV) is the key member of the AP endonuclease superfamily that catalyzes the cleavage of damaged DNA backbone immediately 5' of an AP site. E. coli EndoIV has the same functional activities as human APE1 but has no sequence or structural homology to the human protein. Herein, we utilize E. coli EndoIV to counter screen compound libraries as part of a high-throughput campaign for APE1 inhibitor identification. A concentration-response screen of the LOPAC1280 collection was performed under experimental conditions identical to those used in the APE1 screen.
Inhibition of APE1 activity was screened by utilizing double-stranded short substrate containing tetrahydrofuran (THF) abasic site labeled with rhodamine-type fluorophore (TAMRA) at the 5'-end and with non-fluorescent Black Hole Quencher-2 (BHQ-2) at the opposing 3'-end. An increase in the fluorescence intensity due to incision of the abasic site by APE1 was used to measure the enzyme activity.
Buffer: 50 mM Tris-HCl (pH 7.5) containing 50mM NaCl, 2 mM MgCl2, 1 mM DTT and 0.01% Tween-20.
Buffer in columns 3 and 4 as negative control (no enzyme).
Substrate: 50 nM final concentration of TAMRA/BHQ-2 substrate dispensed throughout the plate.
Enzyme: 2 nM E. coli EndoIV final concentration in columns 1, 2, 5-48. Column 1 is neutral (100% activity).
Control: Pintool transfer of control inhibitor NSC-13755 to column 2 of all assay plates. Two-fold, 16 pt dilution in duplicate to produce final concentrations in the 5.75 uM - 0.175 nM range.
Three uL of enzyme were dispensed to 1536-well Greiner black solid bottom plates. Compounds (23 nL) were transferred via Kalypsys pintool. The plates were incubated for 15 min at room temperature, and then 1 uL of substrate solution was added to start the reaction. The plates were immediately transferred into ViewLux High-throughput CCD imager (Perkin-Elmer) in order to measure the reaction progress in kinetic mode (three reads every 60 seconds) using 525 nm excitation and 598 nm emission fluorescence protocol. The fluorescence intensity difference between the third and the first time points was used to compute reaction progress.
For orientation: Counterscreens check selectivity or assay interference.
`CC(C)N(CCC(C(N)=O)(c1ccccc1)c1ccccn1)C(C)C` (configuration not stated): the outcome was inactive. For `CC[N+](CC)(CC)CCOc1cccc(OCC[N+](CC)(CC)CC)c1OCC[N+](CC)(CC)CC`, the “activity change, negative = inhibition” value is 14.7%. With `CC(NC(C)(C)C)C(=O)c1cccc(Cl)c1` (configuration not stated), the “activity change, negative = inhibition” value is -9.88%. The same measure, in the same setting: with `O=C(O)CCCc1ccc(N(CCCl)CCCl)cc1` the figure was -6.02%. On the same count and under the same terms, with `CC(C)(C)NCC(O)c1ccccc1Cl` (configuration not stated) the figure was -6.02%; with `CCC1(c2ccc(N)cc2)CCC(=O)NC1=O` (configuration not stated), -8.35%; with `O=P1(N(CCCl)CCCl)NCCCO1` (configuration not stated), -2.57%. On the same count and under the same terms, with `O=C(CCCN1CCC2(CC1)C(=O)NCN2c1ccccc1)c1ccc(F)cc1` the figure was -10.7%; with `C[C@]12CCC(=O)C=C1CC[C@@H]1[C@@H]2CC[C@]2(C)C(=O)CC[C@@H]12`, -5.78%; with `CC(C)c1cccc(C(C)C)c1O`, -11.2%. For the molecule `NCCc1ccc(O)cc1`, the “activity change, negative = inhibition” value was -6.67%. Same read-out and setting: with `CN1C(=O)CCS(=O)(=O)C1c1ccc(Cl)cc1` (configuration not stated) the figure was 0.562%.
